Assay outcomes as filed in PubChem.
Autofluor counter – flagged as autofluorescent in microsphere protease counterscreen | compound autofluorescence counterscreen, microsphere flow cytometry; stronger effect = higher value | AID 624483 | 3.1% of 360,000 active | fluorescence intensity (no concentration beside the values); in the data active means fluorescence intensity above about 16000; inconclusive means no clear call, values can overlap the other calls
BoNT F protease – inhibitors of Botulinum neurotoxin F light chain protease; Multiplex microsphere protease cleavage assay, flow cytometry; inhibition, % at 10 µM; 0.22% of 360,000 active; AID 588497; in the data active means inhibition above about 35%, passing the limit was not always enough; inconclusive means no clear call, values can overlap the other calls; further: plate controls were buffer without enzyme for full effect and enzyme alone for no effect
BoNT A protease – BoNT A light chain protease inhibition | 0.17% of 360,000 active | multiplex microsphere protease substrate cleavage, flow cytometry | inhibition, % at 10 µM; further: plate controls were buffer without enzyme for full effect and enzyme alone for no effect
MazEF act – MazEF (E. coli) toxin RNase activation | activation, % at 20 µM | FAM/BHQ RNA-DNA oligo cleavage fluorescence, 5 h | 0.32% of 350,000 active; in the data active means activation above about 50%
Anthrax LF inh2 – anthrax lethal factor protease inhibition; P15917; multiplex microsphere protease cleavage assay, LF; inhibition, % at 10 µM; 0.12% of 360,000 active; AID 588501; further: plate controls were buffer without enzyme for full effect and enzyme alone for no effect
Numbers without * were called inactive; ? = inconclusive; . = no result given. Shown are actives, neighbours in structure and some others; about 3.6% of the full set was active somewhere. Unless noted, no stated cut-off is given here; in the data, active means inhibition above about 30%; inconclusive means no clear call, values can overlap the other calls; inactive means below that.

SMILES | Autofluor counter | BoNT F protease | BoNT A protease | MazEF act | Anthrax LF inh2
Cc1ccc(Nc2nc(N)nc(CN3CCN(Cc4ccc5c(c4)OCO5)CC3)n2)cc1Cl | 23185* | -5.0 | -1.4 | 1.1 | -4.4
Cc1ccc2nc3c(cc(C(N)=S)c(=N)n3CCCOC(C)C)c(=O)n2c1 | 13411 | -8.9 | 45.3* | 20.9 | 13.0
COc1ccc(/C(O)=C/Sc2nnc(Cc3ccccc3)o2)cc1 | 24165* | -4.0 | -2.4 | -9.3 | -6.1
COc1ccc(-c2nc3ccccn3c2Cl)cc1 | 3253 | 1.0 | -1.0 | -3.4 | 1.7
CCCCOC(=O)Nc1ccc(N2CCOCC2)cc1 | 20906* | -4.9 | ? | 4.8 | -5.5
COc1ccc(-c2[nH][nH]c(=O)c2NC(=O)c2ccccc2Br)cc1 | 4018 | 3.9 | 0.4 | . | 9.4
COc1ccc(C)cc1NC(=O)c1ccc2c(c1)OCO2 | 21822* | 1.6 | 2.0 | -1.6 | 0.2
CCCCN(C(=O)CCSc1ccc(F)cc1)c1c(N)n(Cc2ccccc2)c(=O)[nH]c1=O | 5492 | -0.4 | -0.5 | 1.9 | -2.7
CCc1nc(SCC(=O)c2ccc(Cl)s2)c2oc3ccccc3c2n1 | 16776* | -0.9 | -0.4 | -26.8 | -2.4
Cc1c(N2C(=O)/C(=C\c3ccc(N(C)C)cc3)N(C)C2=S)c(=O)n(-c2ccccc2)n1C | 5124 | -1.4 | -2.2 | 130.6* | 0.3
CC1(C)CC(=O)C2=C(C1)N(Cc1ccc(F)cc1)C(=O)C2(NC(=O)c1cccnc1)C(F)(F)F (stereo not given) | 20986* | 0.9 | ? | 4.8 | -1.3
Cc1cc(C)n2nc3nc4c(cc3c2n1)CCCC4 | 19863* | 6.4 | ? | -2.1 | 1.7
CSc1ccc(/C=C/C(=O)c2c(O)cc(C)oc2=O)cc1 | 4310 | 45.1* | -2.5 | 17.6 | -2.1
CCC12CC3CC(C1)CC(C(=O)Nc1nn[nH]n1)(C3)C2 | 23265* | 1.6 | ? | -4.0 | -7.3
Cc1cccc(C(=O)N/N=C/c2ccncc2)c1 | 16845* | -3.4 | -1.5 | 1.2 | -2.0
CCOC(=O)C1CCN(Cc2c(F)cccc2Cl)CC1 | 25112* | -6.5 | -5.2 | -3.5 | -0.5
CC(C)C[C@@H](CNCC(=O)[C@H](C)NC(=O)c1[nH]cnc1C(=O)N[C@H](CN)CC(C)C)NC(=O)c1nc[nH]c1C(=O)N[C@@H](C)C(=O)O | 3743 | -8.9 | -0.1 | 3.9 | 3.0
Cc1ccc(NC(=O)CSc2nnc3c(n2)[nH]c2ccccc23)cc1 | 3731 | -11.7 | 0.4 | 6.5 | -7.6
COc1ccccc1NC(=O)C1CCCN(S(=O)(=O)c2ccc3c(c2)CC(C)N3C(C)=O)C1 (stereo not given) | 3873 | 11.0 | 2.7 | 6.8 | 0.9
CCOC(=O)C(CC)n1cnc2c(nnn2-c2cccc(OC)c2)c1=O (stereo not given) | 3847 | -6.9 | -2.8 | 0.8 | -4.3
O=C(Nc1ccccc1)c1cnc2n(c1=O)CCS2 | 4382 | 4.4 | 0.0 | 4.8 | -2.5
N#CC(C#N)=C1C=C2C=C(N3CCOCC3)CCC2CC1 (stereo not given) | 26074* | 12.5 | -10.8 | 20.0 | -2.5
CCOc1ccccc1C(=O)NC(C)c1ccc2c(c1)OCO2 (stereo not given) | 18046* | 2.0 | 5.2 | 2.5 | 1.2
Oc1sc(C=Nc2ccc(F)cc2)c2ccccc12 | 3709 | -11.5 | -0.4 | -353.8 | -5.4
CCCCn1nnnc1C(c1ccccc1)N1CCN(C(=O)C2CCCO2)CC1 (stereo not given) | 5749 | -1.5 | 0.1 | . | -4.3
SMILES | Autofluor counter | BoNT F protease | BoNT A protease | MazEF act | Anthrax LF inh2
Nc1nc2c(ncn2[C@@H]2O[C@H](CNCc3ccc(Oc4cc(-n5cccn5)ncn4)cc3)[C@@H](O)[C@H]2O)c(=O)[nH]1 | 5734 | -14.3 | -0.2 | . | -7.9
Cn1cccc1/C=N/NC(=O)c1cccs1 | 6004 | -6.4 | -2.2 | 3.3 | -1.2
Cc1csc(N/N=C/c2ccc(O)c([N+](=O)[O-])c2)n1 | 22477* | -4.6 | -0.2 | -1.4 | -5.1
O=C(CCn1c(=O)oc2ccccc21)Nc1cccc(Br)c1 | 5397 | 0.5 | 0.2 | 3.1 | 0.3
Cc1ccc2c(c1)c(/C=C/c1cc[n+](C)cc1)c(C)n2C | 20045* | -19.3 | -24.4 | -962.0 | -4.5
COc1ccc(N2CCN(/C(=N\S(=O)(=O)c3ccc(C)cc3)Nc3nc(C)cc(C)n3)CC2)cc1 | 19034* | 0.3 | 2.3 | 9.6 | -2.8
O=C(O)C(=Cc1cccc([N+](=O)[O-])c1)c1ccc(Cl)cc1 | 3870 | 0.4 | -0.6 | 4.6 | 1.7
O=S(=O)(NN=C1CCCCCC1)c1ccc(Cl)cc1 | 6109 | -5.7 | -1.3 | 0.4 | -0.8
N=c1n(CCN2CCCC2)c2ccccc2n1CC(O)c1ccco1 (stereo not given) | 21466* | 3.6 | 4.5 | 6.6 | 1.0
Cc1cc(-n2c(SCC(=O)NCc3cccs3)nc3n[nH]c(C)c3c2=N)ccc1Cl | 23384* | -0.9 | 0.0 | 31.6 | -0.6
Cc1ccc2nc3c(c(C(=O)O)c2c1)CCC3 | 9591 | -4.5 | -0.7 | 3.0 | -1.8
CN(C)c1ccc(NC(=O)c2ccc3nsnc3c2)cc1 | 22463* | -3.0 | ? | 2.5 | -4.4
CCN(CC)S(=O)(=O)c1cc(C(=O)Nc2cc(C)[nH]n2)ccc1Cl | 4191 | -2.4 | -1.2 | -7.9 | -4.6
Cc1cc2cc(CNC(=S)NCc3ccccc3)ccc2n1C | 2043 | -120.2 | 45.3* | 22.9 | -80.2
O=C(CSc1ncccn1)NCc1ccccc1Cl | 21734* | -3.6 | ? | 1.7 | -1.6
CC(=O)Nc1ccc(Nc2ncnc3c2cnn3-c2ccccc2)cc1 | 23123* | -2.0 | ? | 2.3 | 1.5
CC1=C(C(=O)N(C)C)CC(CC(=O)NC2CC2)C(=O)N1Cc1ccccc1 (stereo not given) | 3712 | 2.3 | 0.0 | 7.0 | -6.5
O=C(NCc1c(Cl)cccc1Cl)c1[nH]c(C(F)(F)F)nc1-c1ccccc1 | 5254 | -2.0 | -0.3 | . | -4.7
OCCN(Cc1ccccc1)Cc1ccccc1F | 11295 | -6.5 | -0.9 | -16.9 | -5.3
CS(=O)(=O)Nc1ccc(C(=O)NCCC2=CCCCC2)cc1 | 24230* | -6.1 | ? | 4.2 | -0.9
COC(=O)c1cc(OC)c(OC)cc1NC(=O)CSc1nnc(-c2cccnc2)n1C | 20945* | -6.3 | -3.7 | 8.5 | 1.0
Cc1cccc(-n2nc(C)cc2N)c1 | 8390 | -14.6 | -0.4 | 3.6 | -2.2
CCN(CC)C(=O)C1CCCN(Cc2ccc(OC)c(C)c2)C1 (stereo not given) | 16141* | 2.1 | 1.8 | -6.0 | -2.0
COC(CNC(=O)c1ccc2c(c1)nc(C)n2-c1cc(C)cc(C)c1)OC | 2960 | 10.5 | 3.0 | -0.4 | 0.0
c1ccc(-c2noc(CC3CCCCC3)n2)cc1 | 6314 | -20.9 | -4.7 | 2.9 | -2.4
CC1(C(=O)NCc2ccccc2)CCC(=O)N1C1CC1 (stereo not given) | 5504 | 1.0 | -1.0 | . | 7.8
O=C(C1CC(=O)N(c2ccc(F)cc2)C1)N1CCN(c2ccc(F)cc2)CC1 (stereo not given) | 4604 | -5.9 | -2.2 | 5.3 | 5.6
COC(=O)c1c(C(=O)c2ccc(Br)cc2)n(C)c2ccccc12 | ? | ? | ? | -0.9 | ?
